Compound activity (PubChem)
Pol eta inh-1 = qHTS for Inhibitors of Polymerase Eta. recombinant Pol eta, fluorescent DNA replication assay. Potency, µM (doses to about 114 µM), inactives show at the top dose activity change, negative = inhibition, usual class: inhibitors. 1.2% of 390,000 active. AID 588591, 2011; also: potency is read from the fitted curve at half-maximal effect; % is scaled to controls: 0 for no effect and ±100 for the full control effect
Target sequence (Q9Y253 whole entry, looked up): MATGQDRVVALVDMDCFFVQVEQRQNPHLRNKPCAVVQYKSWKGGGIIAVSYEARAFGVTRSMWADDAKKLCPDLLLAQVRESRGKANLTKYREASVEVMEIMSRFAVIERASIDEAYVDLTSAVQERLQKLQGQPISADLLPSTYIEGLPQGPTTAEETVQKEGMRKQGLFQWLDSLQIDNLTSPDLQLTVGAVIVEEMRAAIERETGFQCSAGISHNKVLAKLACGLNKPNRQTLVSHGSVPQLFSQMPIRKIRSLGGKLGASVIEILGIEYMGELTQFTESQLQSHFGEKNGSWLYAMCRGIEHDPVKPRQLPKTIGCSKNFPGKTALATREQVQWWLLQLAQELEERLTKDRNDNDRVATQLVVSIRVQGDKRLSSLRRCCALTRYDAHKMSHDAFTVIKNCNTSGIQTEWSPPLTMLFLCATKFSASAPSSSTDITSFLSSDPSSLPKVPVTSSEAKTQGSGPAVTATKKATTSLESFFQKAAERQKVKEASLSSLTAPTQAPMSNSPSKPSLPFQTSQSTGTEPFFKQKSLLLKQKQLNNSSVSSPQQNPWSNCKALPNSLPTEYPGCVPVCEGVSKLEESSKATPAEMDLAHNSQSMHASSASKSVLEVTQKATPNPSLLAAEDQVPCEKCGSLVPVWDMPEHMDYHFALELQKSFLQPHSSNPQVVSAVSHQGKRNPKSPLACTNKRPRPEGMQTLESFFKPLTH
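Pol eta (10 nM) was preincubated with compounds for 15 min at room temperature, after which fluorescent replication substrate (50 nM final) was added to start the reaction. Fluorescence was read kinetically at 0 and 10 min.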
L3MBTL1 block = qHTS Assay for the Inhibitors of L3MBTL1; Potency, µM (series often up to 57.1 µM), for the others: at the highest dose activity, negative = inhibition, usual class: inhibitors; AID 485360, 2010; AlphaScreen L3MBTL1–H3K9me1 peptide binding; 0.66% of 230,000 active; Lethal(3)malignant brain tumor-like protein 1 (Homo sapiens), Q9Y468; also: potency is read from the fitted curve at half-maximal effect; % is scaled to controls: 0 for no effect and ±100 for the full control effect; nearly all actives have a fitted effect of over 60% in size
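AlphaScreen assay: L3MBTL1 (50 nM final) was preincubated 30 min at room temperature with biotinylated H3(1-15)K9me1 peptide (75 nM final), then 30 min with library compounds; streptavidin donor and nickel chelate acceptor beads (10 ug/mL final) added, 30 min dark.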
Pol beta inh = qHTS Assay for Inhibitors of DNA Polymerase Beta; Pol beta primer extension/strand displacement, fluorescence kinetic; Potency, µM (highest dose often 114 µM), for inactives: at the highest dose activity change, negative = inhibition, most hits filed as inhibitors; 1.3% of 340,000 active; also: potency is read from the fitted curve at half-maximal effect; % is scaled to controls: 0 for no effect and ±100 for the full control effect
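Reaction started by 50 nM substrate onto compound-treated Pol beta (10 nM, 15 min preincubation, room temperature); plates read at 0 min and 10 min. Normalized concentration-effect data fitted by four-parameter Hill equation.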
Pol kappa inh-1 = qHTS for Inhibitors of Polymerase Kappa; Potency, µM (doses to about 107 µM), inactives show at the highest dose activity, negative = inhibition, hits mostly inhibitors; AID 588579, 2011; DNA polymerase kappa (Homo sapiens), Q9UBT6; 0.53% of 400,000 active; purified Pol kappa, fluorescent DNA synthesis assay, 10 min; also: potency is read from the fitted curve at half-maximal effect; % is scaled to controls: 0 for no effect and ±100 for the full control effect
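50 nM final substrate added after 15 min RT preincubation of 10 nM Pol kappa with compound; fluorescence read at 0 and 10 min.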
POLI inh = qHTS for Inhibitors of Polymerase Iota; DNA polymerase iota (Homo sapiens), Q9UNA4; Pol iota fluorescent replication assay, 10 min; Potency, µM (doses to about 115 µM), without a hit: at the top dose activity, negative = inhibition, usual class: inhibitors; 1% of 390,000 active; AID 588590, 2011; also: potency is read from the fitted curve at half-maximal effect
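Fluorescent replication assay read twice, at 0 min and 10 min after adding 50 nM (final) substrate. Enzyme (10 nM) and compounds were first incubated 15 min at room temperature; enzyme-free buffer wells were negative controls.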
GALK confirm = Confirmation Assay for Inhibitors of Human Galactokinase (GALK) | shares compounds with Pol eta inh-1 | purified GALK, Kinase-Glo ATP depletion luminescence | Potency, µM (doses to about 115 µM), inactives show at the highest dose activity, negative = inhibition, most hits filed as inhibitors | 70% of 150 active | AID 2015, 2009
Redox cycling = Confirmatory Assay for Inhibitors of Human Galactokinase (GALK): Phenol-HRP redox assay counterscreen. shares compounds with Pol eta inh-1. Phenol red-HRP H2O2 redox cycling, absorbance 600 nm. Potency, µM (series often up to 115 µM), inactives show at the highest dose activity change, negative = H2O2 signal, usual class: inhibitors. 40% of 150 active. AID 2035, 2009
HEK293 tox = Secondary Assay for Inhibitors of Human Galactokinase (GALK): HEK-293 Cell Viability Assay. shares compounds with Pol eta inh-1. HEK-293 viability, ATP luminescence (CellTiter-Glo), 24/48 h. Potency, µM (series often up to 46.1 µM), for inactives: at the highest dose activity change, negative = cytotoxicity, hits mostly inhibitors. 10% of 170 active. AID 2547, 2010; also: potency is read from the fitted curve at half-maximal effect; % is scaled to controls: 0 for no effect and ±100 for the full control effect
Pol kappa inh-2 = qHTS for Inhibitors of Polymerase Kappa: Confirmatory Assay for Cherry-picked Compounds; shares compounds with Pol eta inh-1; purified Pol-kappa, fluorescent strand-displacement substrate; Potency, µM, hits mostly inhibitors; 76% of 920 active; AID 720501, 2013; also: potency is read from the fitted curve at half-maximal effect
Pol eta inh-2 = qHTS for Inhibitors of Polymerase Eta: Confirmatory Assay for Cherry-picked Compounds | shares compounds with Pol eta inh-1 | Pol eta primer extension, TAMRA/BHQ fluorescence, 10 min | Potency, µM, most hits filed as inhibitors | 64% of 2,600 active | AID 720502, 2013; also: potency is read from the fitted curve at half-maximal effect
Numbers without * were called inactive; ? = inconclusive; nt = not tested or not shown; [ ] = another dose, or the depositor's remark. The list is not random: actives were taken first. Their share in the collection is about 2.4%. Calls follow the shape of the dose curve; as a rule, active = well fitted curve in the direction sought with a large enough effect; inconclusive = small, poorly fitted or top-dose-only effect, or another doubt; inactive = no such curve, though single readings can be large; an effect the other way counts as inactive or inconclusive.

SMILES | Pol eta inh-1 | L3MBTL1 block | Pol beta inh | Pol kappa inh-1 | POLI inh | Pol eta inh-2 | others
Cn1cc(C(=O)[C@@H]2CCc3[nH]cnc3C2)c2ccccc21 | nt | nt | nt | -4%[19.4 µM] | nt | nt
O=C(NC1(O)C(=O)c2ccccc2C1=O)c1c(Cl)cccc1Cl | 45µM* | nt | 11% | -13% | 1.6µM* | ? | GALK confirm=24µM*;Redox cycling=9.4µM*;HEK293 tox=14%
COc1cc(C(c2c(C)[nH][nH]c2=O)c2c(C)[nH][nH]c2=O)ccc1OC(=O)c1ccccc1F | -10% | nt | 2% | -13% | ? | nt
Cc1ccc(S(=O)(=O)/N=C(\N)Nc2nc(C)c3ccccc3n2)cc1 | ? | -10% | -11% | -4% | -8% | nt
Cn1nc(C(=O)Nc2ccc(S(=O)(=O)Nc3ncccn3)cc2)ccc1=O | 28µM* | nt | -23% | ? | ? | 67*
CCCC(=O)C1=C(c2ccc(C)cc2)N(C(=O)CCC)n2cnnc2S1 | -14% | nt | -16% | 1%[60.1 µM] | ? | nt
COc1ccc2c(c1OC)C(=O)OC2Nc1nc(-c2cc3cc(Br)ccc3oc2=O)cs1 (configuration not stated) | -10% | nt | ? | -20% | ? | ?
CN(C)C1(CN=Cc2cc(Cl)cc([N+](=O)[O-])c2O)CCCCC1 | ? | nt | 14µM* | ? | ? | ?
COc1ccc(C(=O)c2ccc(OC)c(N)c2)cc1N | -1% | ? | -3% | -13% | 13% | nt
CN(C)/C=C1\NC(=S)N(c2ccc(Cl)cc2)C1=O | -14% | -8% | -18% | -2% | 71% | nt
N#C/C(=C\c1coc2ccc(O)cc2c1=O)C(=O)Nc1nc2ccccc2s1 | 3.5µM* | nt | ? | 2.8µM* | ? | nt | GALK confirm=33µM*;Redox cycling=-1%;HEK293 tox=?
CC1(OC(=O)C2CCCC2)C(=O)C=C2C=C(c3ccsc3)N(Cc3ccco3)C=C2C1=O (configuration not stated) | -14% | nt | ? | 25µM* | ? | 2.4*
CC1=C(C(=O)O)N2C(=O)C(NC(=O)c3nn(C)c(C)c3Cl)C2SC1 (configuration not stated) | 32µM* | nt | 9% | -26% | ? | 48* | Pol kappa inh-2=42*
O=c1[nH]c(/C=C\c2ccc(O)c(O)c2)nc(O)c1[N+](=O)[O-] | ? | ? | 25µM* | ? | ? | 76* | Pol kappa inh-2=17*
CN(CCOc1ccccc1)C(=O)CCc1nc2sc3c(c2c(=O)[nH]1)CCCC3 | ? | nt | ? | -35% | 25µM* | ?
Nc1ccc2nc(-c3ccccc3)[nH]c2c1 | -3% | 0% | 5% | -22% | -10% | nt
CC(Oc1ccc2ccc(=O)oc2c1)C(=O)NC(Cc1c[nH]c2ccc(O)cc12)C(=O)O (configuration not stated) | 22µM* | nt | ? | ? | ? | ?
O=C(O)c1cc(=O)n(Cc2ccccc2)c(=O)[nH]1 | -9% | nt | -25% | 8% | 96% | nt
COc1cc(-c2cc(=O)c3c(O)c(OC)c(OC)cc3o2)cc(OC)c1O | 22µM* | nt | 28µM* | 79µM* | ? | 67*
COc1ccc(NC(=O)/C(C#N)=C/c2ccc(C)o2)cc1 | -13% | nt | 2% | 4% | 20% | nt
CC1(C)S[C@@H]2C(C(=O)O)NC(=O)N2C1C(=O)O (some centres not stated) | nt | nt | nt | -25% | -1% | nt
COc1cc(/C=C2\C(=O)N(c3cccc(C(=O)O)c3)N=C2C)ccc1OCc1ccccc1 | 32µM* | nt | nt | nt | nt | ?
Cc1ccc(NC(=O)C(=O)Nc2ccc(C)cn2)nc1 | -8% | nt | 5% | -5% | 22% | nt
O=C(NCC(c1cccnc1)N1CCc2ccccc21)C(=O)Nc1ccccc1F (configuration not stated) | -11% | nt | -21% | -13% | 6% | nt
CN(C)c1ccc(/C=C/c2cccc3cc4ccccc4nc23)cc1 | nt | nt | nt | -15% | -10% | nt
SMILES | Pol eta inh-1 | L3MBTL1 block | Pol beta inh | Pol kappa inh-1 | POLI inh | Pol eta inh-2 | others
Nc1cc(C(=O)OCC(=O)NCc2ccco2)ccc1Cl | 18µM* | -23% | ? | -27% | ? | ?
O=C(CN1C(=O)/C(=C/c2ccco2)SC1=S)NC1CCS(=O)(=O)C1 (configuration not stated) | 13µM* | nt | ? | ? | ? | 60*
CCCc1cc(=O)[nH]c(SCC(=O)Nc2sccc2C#N)n1 | ? | -21% | nt | ? | 18µM* | ?
Cn1nnnc1Sc1ncnc2scc(-c3ccc(Br)cc3)c12 | -3% | -7% | nt | -14% | ? | nt
CCOC(=O)C1CCN(C(=O)CCc2nc3sc4c(c3c(=O)[nH]2)CCCC4)CC1 | 22µM* | -25% | nt | ? | 28µM* | ?
C[C@@H]1CN([C@@H](C)CO)C(=O)c2cc(NS(=O)(=O)c3cccs3)ccc2O[C@H]1CN(C)Cc1ccc(C(F)(F)F)cc1 | -10% | -3% | nt | -2% | -9% | nt
NS(=O)(=O)c1ccc(NC(=O)COC(=O)c2ccc([N+](=O)[O-])s2)cc1 | ? | ? | 7.1µM* | -22% | 79µM* | nt | GALK confirm=33µM*;Redox cycling=21µM*;HEK293 tox=0%
